Data from the supplement of paper PMC9694430.
Counter-ions that a name gives are not always drawn.

What follows are compounds tested on LOC_OS03G27990-cb004 (assay: thermal shift delta Tm vs DMSO control; higher = stronger stabilization (binding)). Conditions: 12.5 µM; protein concentration 2 µM.
Method in brief: (§1)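 Rice kinase domain constructs were expressed in E. coli, purified, and tested by differential scanning fluorimetry with compound added in DMSO. Each well of a 96-well plate held 19.5 μl of 2 μM kinase in 100 mM potassium phosphate pH 7.5, 150 mM NaCl, 10% glycerol and 5 × SYPRO Orange, and fluorescence was read from 25°C to 95°C at 0.05°C/s. The melting temperature shift is the mean of triplicates, taken against protein with DMSO alone after Boltzmann fitting.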

SMILES	thermal shift delta Tm [°C]
CC(C)(C)c1cnc(CSc2cnc(NC(=O)C3CCNCC3)s2)o1	0.11
CN(C)C/C=C/C(=O)Nc1cc2c(Nc3ccc(F)c(Cl)c3)ncnc2cc1O[C@H]1CCOC1 [Afatinib (BIBW2992) Dimaleate]	1.68
O=C1c2c(O)cc(O)cc2OC(c2ccc(O)c(O)c2)C1O (centres undefined) [Taxifolin (Dihydroquercetin)]	0.2
CCN(CC)CCNC(=O)c1c(C)[nH]c(/C=C2\C(=O)Nc3ccc(F)cc32)c1C [Sunitinib Malate]	6.23
COc1cc(Nc2ncc(F)c(Nc3ccc4c(n3)N(COP(=O)(O)O)C(=O)C(C)(C)O4)n2)cc(OC)c1OC [Fostamatinib (R788)]	2.16
CC(C)(C)c1nc(-c2ccc(NC(=O)Nc3cccc(C(F)(F)F)c3)c3ccccc23)c2c(N)nccn12 [kira6]	7.11
CNC(=O)c1cc(Oc2ccc(NC(=O)Nc3ccc(Cl)c(C(F)(F)F)c3)cc2)ccn1 [Sorafenib Tosylate]	0.39
CC(=O)Nc1nc(C)c(-c2ccc(Cl)c(S(=O)(=O)NCCO)c2)s1	0.19
CCc1nc(-c2cccc(C)c2)c(-c2ccnc(NC(=O)c3ccccc3)c2)s1	0.28
C[C@@]1(C(=O)Nc2ccc(F)nc2)CCCN1c1nc(Nc2cc(C3CC3)n[nH]2)c2cccn2n1	0.21
COc1ccc(Cl)cc1NC(=O)Nc1cc(C)nc2ccccc12	0.52
C=CC(=O)Nc1cccc(Nc2nc(Nc3ccc(OCCOC)cc3)ncc2F)c1	1.06
CC(C)c1c2cc(-c3ccnc(NC4CCC(NC5CCOCC5)CC4)n3)ccc2nn1C (centres undefined)	0.18
C[C@H]1CNC(=O)c2cnn3ccc(nc23)N[C@H](C)c2cc(F)ccc2O1	0.55
Cn1cc(-c2ccc3c(c2)CCN3C(=O)Cc2cccc(C(F)(F)F)c2)c2c(N)ncnc21	0.12
Cn1c(=O)c(F)c(Nc2ccc(I)cc2F)c2c(=O)n(C[C@@H](O)CO)cnc21	0.21
CNC(=O)c1cccc(-c2ccc3c(N4CCOC[C@@H]4C)nc(N4CCOC[C@@H]4C)nc3n2)c1 [Vistusertib (AZD2014)]	0.11
Cc1nc(Nc2cnn(C3CCNCC3)c2)nc2c1N(C)C(=O)c1cc3ccccc3cc1N2C	0.13
COc1cc2/c(=N/c3ccc(Br)cc3F)nc[nH]c2cc1OCC1CCN(C)CC1 [Vandetanib (ZD6474)]	2.29

SMILES	thermal shift delta Tm [°C]
CCn1c(C(=O)N(C2CC2)C2CC2)cc2c3c(ncn3C)c(Nc3cc(C)n(C)n3)nc21	0.13
OCCn1cc(-c2cnc3nnn(Cc4ccc5ncccc5c4)c3n2)cn1	0.33
N#CC[C@H](C1CCCC1)n1cc(-c2ncnc3[nH]ccc23)cn1	0.41
CCn1nc(C2CCN(C(=O)CCO)CC2)nc1-c1cnc(N)c(-c2nnc(C(C)(C)C)o2)n1	0.52
CC(C)(C)c1cc(NC(=O)Nc2ccc(Oc3ccnc4[nH]c(=O)cnc34)cc2F)n(-c2ccccc2)n1	0.22
CO[C@H]1CC[C@H](N2C(=O)CNc3ncc(-c4ccc(C(C)(C)O)nc4)nc32)CC1	-0.29
CC[C@@H]1C(=O)N(C)c2cnc(Nc3ccc(C(=O)N[C@H]4CC[C@H](N5CCN(CC6CC6)CC5)CC4)cc3OC)nc2N1C(C)C [Volasertib (BI 6727)]	0.69
COc1ccc2c(c1)[C@]1(C[C@H]1c1ccc3c(/C=C/c4ccc(CN5C[C@@H](C)O[C@@H](C)C5)cc4)n[nH]c3c1)C(=O)N2	0.36
O=C(Nc1nc2cccc(-c3ccc(CN4CCS(=O)(=O)CC4)cc3)n2n1)C1CC1 [Filgotinib (GLPG0634)]	0.64
CCn1c(-c2nonc2N)nc2c(C#CC(C)(C)O)ncc(OC[C@H]3CCCNC3)c21	0.32
Cc1cnc(Nc2ccc(OCCN3CCCC3)cc2)nc1Nc1cccc(S(=O)(=O)NC(C)(C)C)c1	1.33
Cc1cc(Nc2cc(N3CCN(C)CC3)nc(/C=C/c3ccccc3)n2)n[nH]1 [ENMD-2076 L-(+)-Tartaric acid]	2.61
CC#CC(=O)N1CC[C@@H](n2c(=O)n(-c3ccc(Oc4ccccc4)cc3)c3c(N)ncnc32)C1 [ONO-4059 (GS-4059) hydrochloride]	0.44
CCN1CCN(Cc2ccc(Nc3ncc(F)c(-c4cc(F)c5nc(C)n(C(C)C)c5c4)n3)nc2)CC1	0.47
CN(C)C[C@@H]1CCn2cc(c3ccccc32)C2=C(C(=O)NC2=O)c2cn(c3ccccc23)CCO1	0.5
CN1CCN(Cc2ccc(NC(=O)Nc3ccc(Oc4ccnc(N)n4)cc3)cc2C(F)(F)F)CC1	0.06
O=C(NOCCO)c1ccc2cncn2c1Nc1ccc(I)cc1F	0.29
CCCCCCCCCCCCc1ccc(S(=O)(=O)Nc2nncs2)cc1	0.29

Each compound was assayed on LOC_OS03G50450-cb001 in the same assay as above. Conditions: 12.5 µM; protein concentration 2 µM.
Method in brief: as §1

SMILES	thermal shift delta Tm [°C]
CC(C)(C)c1cnc(CSc2cnc(NC(=O)C3CCNCC3)s2)o1	0.05
CN(C)C/C=C/C(=O)Nc1cc2c(Nc3ccc(F)c(Cl)c3)ncnc2cc1O[C@H]1CCOC1 [Afatinib (BIBW2992) Dimaleate]	0.41
O=C1c2c(O)cc(O)cc2OC(c2ccc(O)c(O)c2)C1O (centres undefined) [Taxifolin (Dihydroquercetin)]	0.2
CCN(CC)CCNC(=O)c1c(C)[nH]c(/C=C2\C(=O)Nc3ccc(F)cc32)c1C [Sunitinib Malate]	2.74
COc1cc(Nc2ncc(F)c(Nc3ccc4c(n3)N(COP(=O)(O)O)C(=O)C(C)(C)O4)n2)cc(OC)c1OC [Fostamatinib (R788)]	10.5
CC(C)(C)c1nc(-c2ccc(NC(=O)Nc3cccc(C(F)(F)F)c3)c3ccccc23)c2c(N)nccn12 [kira6]	0.7
CNC(=O)c1cc(Oc2ccc(NC(=O)Nc3ccc(Cl)c(C(F)(F)F)c3)cc2)ccn1 [Sorafenib Tosylate]	0.77
CC(=O)Nc1nc(C)c(-c2ccc(Cl)c(S(=O)(=O)NCCO)c2)s1	0.73
CCc1nc(-c2cccc(C)c2)c(-c2ccnc(NC(=O)c3ccccc3)c2)s1	0.06
C[C@@]1(C(=O)Nc2ccc(F)nc2)CCCN1c1nc(Nc2cc(C3CC3)n[nH]2)c2cccn2n1	-0.6
COc1ccc(Cl)cc1NC(=O)Nc1cc(C)nc2ccccc12	0.68
C=CC(=O)Nc1cccc(Nc2nc(Nc3ccc(OCCOC)cc3)ncc2F)c1	3.26
CC(C)c1c2cc(-c3ccnc(NC4CCC(NC5CCOCC5)CC4)n3)ccc2nn1C (centres undefined)	0.03
C[C@H]1CNC(=O)c2cnn3ccc(nc23)N[C@H](C)c2cc(F)ccc2O1	0.87
Cn1cc(-c2ccc3c(c2)CCN3C(=O)Cc2cccc(C(F)(F)F)c2)c2c(N)ncnc21	0
Cn1c(=O)c(F)c(Nc2ccc(I)cc2F)c2c(=O)n(C[C@@H](O)CO)cnc21	0.15
CNC(=O)c1cccc(-c2ccc3c(N4CCOC[C@@H]4C)nc(N4CCOC[C@@H]4C)nc3n2)c1 [Vistusertib (AZD2014)]	0.09
Cc1nc(Nc2cnn(C3CCNCC3)c2)nc2c1N(C)C(=O)c1cc3ccccc3cc1N2C	0.69
COc1cc2/c(=N/c3ccc(Br)cc3F)nc[nH]c2cc1OCC1CCN(C)CC1 [Vandetanib (ZD6474)]	1.05

SMILES	thermal shift delta Tm [°C]
CCn1c(C(=O)N(C2CC2)C2CC2)cc2c3c(ncn3C)c(Nc3cc(C)n(C)n3)nc21	0.66
OCCn1cc(-c2cnc3nnn(Cc4ccc5ncccc5c4)c3n2)cn1	0.8
N#CC[C@H](C1CCCC1)n1cc(-c2ncnc3[nH]ccc23)cn1	0.17
CCn1nc(C2CCN(C(=O)CCO)CC2)nc1-c1cnc(N)c(-c2nnc(C(C)(C)C)o2)n1	0.05
CC(C)(C)c1cc(NC(=O)Nc2ccc(Oc3ccnc4[nH]c(=O)cnc34)cc2F)n(-c2ccccc2)n1	0.17
CO[C@H]1CC[C@H](N2C(=O)CNc3ncc(-c4ccc(C(C)(C)O)nc4)nc32)CC1	0.22
CC[C@@H]1C(=O)N(C)c2cnc(Nc3ccc(C(=O)N[C@H]4CC[C@H](N5CCN(CC6CC6)CC5)CC4)cc3OC)nc2N1C(C)C [Volasertib (BI 6727)]	1.23
COc1ccc2c(c1)[C@]1(C[C@H]1c1ccc3c(/C=C/c4ccc(CN5C[C@@H](C)O[C@@H](C)C5)cc4)n[nH]c3c1)C(=O)N2	0.66
O=C(Nc1nc2cccc(-c3ccc(CN4CCS(=O)(=O)CC4)cc3)n2n1)C1CC1 [Filgotinib (GLPG0634)]	1.73
CCn1c(-c2nonc2N)nc2c(C#CC(C)(C)O)ncc(OC[C@H]3CCCNC3)c21	0.05
Cc1cnc(Nc2ccc(OCCN3CCCC3)cc2)nc1Nc1cccc(S(=O)(=O)NC(C)(C)C)c1	1.51
Cc1cc(Nc2cc(N3CCN(C)CC3)nc(/C=C/c3ccccc3)n2)n[nH]1 [ENMD-2076 L-(+)-Tartaric acid]	8.63
CC#CC(=O)N1CC[C@@H](n2c(=O)n(-c3ccc(Oc4ccccc4)cc3)c3c(N)ncnc32)C1 [ONO-4059 (GS-4059) hydrochloride]	0.4
CCN1CCN(Cc2ccc(Nc3ncc(F)c(-c4cc(F)c5nc(C)n(C(C)C)c5c4)n3)nc2)CC1	0.16
CN(C)C[C@@H]1CCn2cc(c3ccccc32)C2=C(C(=O)NC2=O)c2cn(c3ccccc23)CCO1	-0.45
CN1CCN(Cc2ccc(NC(=O)Nc3ccc(Oc4ccnc(N)n4)cc3)cc2C(F)(F)F)CC1	-0.31
O=C(NOCCO)c1ccc2cncn2c1Nc1ccc(I)cc1F	-0.24
CCCCCCCCCCCCc1ccc(S(=O)(=O)Nc2nncs2)cc1	-0.07
